TDP1 inh: inhibitors of human tyrosyl-DNA phosphodiesterase TDP1 | Q9NUW8 | Potency, µM (titrated, usually from 130 µM), for the others: top-dose activity change, negative = inhibition, most hits filed as inhibitors | actives 0.28% (n = 350,000) | recombinant TDP1, AlphaScreen DNA substrate cleavage; also: potency is read from the fitted curve at half-maximal effect; nearly all actives have a fitted effect of over 40% in size
Target sequence (Q9NUW8 whole entry, looked up): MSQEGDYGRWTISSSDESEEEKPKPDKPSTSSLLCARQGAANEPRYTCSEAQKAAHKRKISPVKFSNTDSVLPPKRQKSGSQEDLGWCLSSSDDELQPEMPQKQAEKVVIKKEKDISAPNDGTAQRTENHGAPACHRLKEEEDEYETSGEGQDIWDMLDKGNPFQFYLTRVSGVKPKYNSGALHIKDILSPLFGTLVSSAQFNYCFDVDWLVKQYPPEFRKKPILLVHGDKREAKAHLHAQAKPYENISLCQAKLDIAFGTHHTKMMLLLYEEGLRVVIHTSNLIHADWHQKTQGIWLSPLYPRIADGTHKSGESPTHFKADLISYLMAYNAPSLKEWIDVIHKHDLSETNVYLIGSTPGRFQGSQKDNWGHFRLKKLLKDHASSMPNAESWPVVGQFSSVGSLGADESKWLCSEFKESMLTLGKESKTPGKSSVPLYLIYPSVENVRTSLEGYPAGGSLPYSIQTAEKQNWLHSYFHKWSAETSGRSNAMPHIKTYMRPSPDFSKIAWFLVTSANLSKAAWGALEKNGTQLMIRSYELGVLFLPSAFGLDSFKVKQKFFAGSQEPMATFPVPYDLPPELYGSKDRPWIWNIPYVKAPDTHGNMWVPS
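Tdp1 1 nM final; 15 min RT w/ cpd; substrate 15 nM, 5 min; beads 10 ug/ml, 10 min; AlphaScreen read. Neg ctrl: no enzyme.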
Giardia kill: kills Giardia lamblia; Giardia lamblia trophozoite viability; activity change, % at 7.66 µM, hits read low; actives 0.15% (n = 340,000); in the data active = activity change below about -80%; inconclusive = between about -30% and that limit;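 also: parasites exposed to compound for two days anaerobically before the ATP read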
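Each well holds 100 Giardia trophozoites and compound. After two days (48 hrs) at 37 deg C in anaerobic conditions, ATP is quantified by luminescence.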
DT40 TDP1 no CPT: qHTS for Inhibitors of human tyrosyl-DNA phosphodiesterase 1 (TDP1): qHTS in cells in absence of CPT; DT40 Tdp1-/- hTDP1 cells, no CPT, ATP luminescence, 48 h; Potency, µM (titrated, usually from 46.2 µM), inactives show top-dose activity change, negative = growth inhibition, usual class: inhibitors; actives 15% (n = 420,000); AID 686978, 2013; also: potency is read from the fitted curve at half-maximal effect; nearly all actives have a fitted effect of over 55% in size
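Compound effects on proliferation are scored in DT40 Tdp1-/-;hTDP1 cells in the absence of CPT. ATP levels (CellTiter-Glo luminescence) are recorded after a ≥48 hr, 37 °C incubation.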
ELG1 repair inh: ELG1-dependent DNA repair inhibition. HEK293T ELG1-luciferase reporter, luminescence, 16 h; DNA damage induced by 5-fluorouridine. Potency, µM (top dose mostly 46.1 µM), without a hit: at the highest dose activity change, negative = inhibition, actives largely listed as inhibitors. actives 2.3% (n = 330,000); also: potency is read from the fitted curve at half-maximal effect; nearly all actives have a fitted effect of over 55% in size
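HEK293T cells expressing luciferase-tagged ELG1 (2,000/well) received 5-Fluorouridine plus compound or DMSO for 16 hr at 37 °C. Luciferase was read by ONE-Glo luminescence after 30 min at room temperature.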
IL-1B inflam inh: blocks inflammasome-driven IL-1 beta release; THP-1 LPS/ATP IL-1B secretion, AlphaLISA, 16 h; hits give low values; activity change, % at 57.5 µM; actives 4.7% (n = 360,000); in the data active = activity change below about -50%; inconclusive = mostly about -30% to -49%
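Secreted IL-1B measured by AlphaLISA bead assay after 16 h compound exposure of THP-1 cells; compounds (final up to 57.5 uM) added 1 h before LPS (250 ng/mL) and ATP (1.25 mM) stimulation; lower signal means less secretion.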
DT40 TDP1 CPT: growth inhibition of DT40 Tdp1-/-;hTDP1 cells with camptothecin (screen for TDP1 inhibitors); chicken DT40 Tdp1-/-;hTDP1 cells + 20 nM CPT, ATP luminescence, 48 h; Potency, µM (series often up to 46.2 µM), without a hit: top-dose activity change, negative = growth inhibition, usual class: inhibitors; actives 12% (n = 420,000); also: potency is read from the fitted curve at half-maximal effect; nearly all actives have a fitted effect of over 55% in size
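Cell growth measured by CellTiter-Glo luminescence after a minimum 48 h, 37 C compound exposure with 20 nM CPT in Tdp1-knockout DT40 cells stably expressing hTDP1, seeded 400/well; qHTS titration format.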
Starred values were filed as active, the others as inactive; i = inactive; ? = inconclusive; nt = not tested or not shown; [ ] = remark or other dose. Hits are enriched below; roughly 19% of the tested compounds scored in any of these assays. Unless noted, calls follow the shape of the dose curve; as a rule, active = well fitted curve in the direction sought with a large enough effect; inconclusive = small, poorly fitted or top-dose-only effect, or another doubt; inactive = no such curve, though single readings can be large; an effect the other way counts as inactive or inconclusive. % is scaled to controls: 0 for no effect and ±100 for the full control effect.

SMILES	TDP1 inh	Giardia kill	DT40 TDP1 no CPT	ELG1 repair inh	IL-1B inflam inh	DT40 TDP1 CPT
CC(C)(C)OC(=O)C[C@@H]1C/C=C\C[C@H](CC(=O)N[C@H](CO)Cc2ccccc2)C(=O)N[C@@H](Cc2c[nH]c3ccccc23)COC1=O	2%	-19	?	-28%	-7	26µM*
COc1cccc(NC(=O)CCC2CCN(C(=O)c3sccc3C)CC2)c1	2%	4	21µM*	?	0	21µM*
O=S1(=O)c2ccccc2N=NN1Cc1ccc(Cl)c(Cl)c1	-1%	nt	nt	nt	nt	nt
Cc1cnc(CNc2ncncc2-c2c(C)noc2C)cn1	nt	nt	2.6µM*	nt	nt	3.7µM*
Cc1ccc(S(=O)(=O)NCc2nc3cccnc3n2Cc2ccccc2Cl)c(C)c1	1%	nt	?	nt	nt	?
CSc1cccc(CN2CCCC(C(=O)Nc3cccc(-n4cccn4)c3)C2)c1 (stereo unspecified)	1%	12	?	30%	-66*	?
OCC1OC(Oc2c(Br)cc(Br)cc2Br)C(O)C(O)C1O (stereo unspecified)	nt	7	1%	nt	13	-9%
CC1CCCN(CC(=O)Nc2ccc(S(=O)(=O)N3C(C)CCCC3C)cc2)C1 (stereo unspecified)	nt	nt	16µM*	nt	-20	?
COc1ccc(Cl)cc1NC(=O)CN(C)C(=O)c1cc2c(F)cccc2s1	-2%[56.1 µM]	-4	6.5µM*	?	39	10µM*
COC(=O)c1c(NC(=O)c2ccccc2N(C)S(=O)(=O)c2ccccc2)sc2c1CCCC2	0%	-5	15µM*	?	20	16µM*
Cc1ccc2c(Cl)cc(Cl)c(OCC(=O)Nc3cccc(S(=O)(=O)N(C)C)c3)c2n1	2%	5	21µM*	-15%	24	?
Cc1cc(OCC(=O)NNC(=O)c2cnccn2)cc(C)c1Cl	4%	6	5.8µM*	-12%	46	10µM*
COC(CNC(=O)C1CCC(CNS(=O)(=O)c2c(C)cc(C)cc2C)CC1)OC (stereo unspecified)	nt	-23	-24%	14%	2	-22%
COCC(=O)N(CCc1ccccc1)Cc1cc2cc(C)ccc2nc1Cl	nt	-18	?	-13%	-5	-25%
CCCCOc1ccccc1C1C(C(=O)OC)=C(C)N(C)C(C)=C1C(=O)OC	-10%[56.1 µM]	-12	23µM*	-20%	-17	?
CCCCNS(=O)(=O)c1cc2c3c(c1)CCN3C(=O)CC2	2%	11	0%	?	26	9%
COc1cccc(N2CCN(C(=O)CC(C)(C)CC3=NS(=O)(=O)c4ccccc4N3)CC2)c1	8%	-5	4.6µM*	?	1	15µM*
COc1ccc(NC(=O)C(C)N2CCN(C)CC2)cc1 (stereo unspecified)	nt	-16	2%	9%	31	-6%
COC(=O)c1cc(NC(=O)c2oc(=O)c3ccccc3c2-c2ccccc2)cc(C(=O)OC)c1	-2%	nt	14%	nt	nt	9%
COc1cccc(C2C(C)CCC3C(=O)N(C)C(C(C)C)C(=O)N32)c1 (stereo unspecified)	4%[21 µM]	nt	nt	nt	nt	nt
CCOC(=O)N(O)c1ccc(C=Cc2ccccc2)cc1	nt	0	15µM*	nt	?	12µM*
CCOC(=O)C1=C(C)NC(=S)N(C=O)C1c1ccccc1 (stereo unspecified)	4%	-1	?	-2%	-12	-15%
O=[N+]([O-])c1cc2ncccc2c2ncccc12	nt	nt	4.6µM*	nt	?	6.5µM*
CC(Oc1ccccc1)C(=O)Nc1ccc(S(=O)(=O)N2CCCC2)cc1 (stereo unspecified)	nt	-14	?	-1%	-7	-14%
O=C(COc1cccnc1[N+](=O)[O-])c1ccc(Cl)s1	1%	-16	16µM*	-1%	-11	16µM*
SMILES	TDP1 inh	Giardia kill	DT40 TDP1 no CPT	ELG1 repair inh	IL-1B inflam inh	DT40 TDP1 CPT
O=C(c1coc(=O)c(Br)c1)N1CCOCC1	22µM*	-4	5.2µM*	25%	-7	5.2µM*
Cc1nc(-n2nc(C)c(Cc3ccccc3Cl)c2C)sc1C(=O)Nc1ccccc1F	5%	nt	-20%	nt	nt	-13%
Cc1ccc(C)c(-n2nnnc2Sc2nc([N+](=O)[O-])nn2C)c1	5%	-14	?	7%	11	?
N#C/C(=C\c1c[nH]c2ccccc12)C(=O)c1ccc(O)c(O)c1	17%[56.1 µM]	nt	nt	nt	nt	nt
CN(C)C(CNC(=O)c1ccc(S(=O)(=O)Nc2cccc(C(F)(F)F)c2)cc1)c1ccco1 (stereo unspecified)	nt	10	?	-2%	2	?
CSc1ccc(CCNC(=O)C(C)n2c(C)c3cnn(-c4ccccc4)c(=O)c3c2C)cc1 (stereo unspecified)	8%	nt	?	nt	nt	26µM*
Cc1ccc(C(C)C)c(OCC(=O)NC(=S)Nc2ccccc2N2CCOCC2)c1	3%	-3	16µM*	-13%	0	23µM*
CCC(=O)N1CCc2cc(OC)c(OC)cc2C1COc1ccc(OC)cc1 (stereo unspecified)	-1%	-7	-20%	?	-5	-16%
CCOc1ccccc1NC(=O)C1CCCN(S(=O)(=O)c2ccc3c(c2)CCCN3C(C)=O)C1 (stereo unspecified)	3%	nt	15µM*	nt	-11	26µM*
COc1ccc(-c2csc(NC(=O)c3ccc(OCC(=O)N4CCOCC4)c(OC)c3)n2)cc1	1%	-7	10µM*	16µM*	-79*	7.3µM*
COc1ccc(C2=Nn3c(nnc3-c3ccccc3OC)SC2)cc1OC	6%	-20	0.0058µM*	-10%	1	0.0052µM*
CCCCOCCCNC(=O)C[C@@H]1C[C@@]2(C(=O)OCC)CCC=C2N(Cc2ccccc2)C1=O	nt	nt	?	nt	-4	?
Cc1ccccc1NC(=S)NCc1ccc2[nH]c3c(c2c1)CCCC3	-5%	-1	21µM*	?	-12	?
Cc1c(Cl)cccc1-n1ncc(C(=O)N2CCc3ccccc3C2)c1C1CCN(C(=O)OC(C)(C)C)CC1	0%	nt	21µM*	nt	nt	?
COC(=O)[C@]12CCCCC=C1N(Cc1ccc(Cl)cc1Cl)C(=O)[C@H](CC(=O)NCc1ccccc1)C2	nt	nt	?	nt	-18	?
COc1ccc2c(c1)C(CC(C)=O)N(c1ccc(-c3cccnc3)cc1)C(c1ccsc1)=C2 (stereo unspecified)	nt	nt	?	nt	6	?

Compound activity: PubChem BioAssay, National Center for Advancing Translational Sciences (NCATS)
